Hits are enriched below; roughly 1.8% of the tested compounds scored in any of these assays.
AI-2 QS mod = Vibrio harveyi AI-2 quorum sensing modulators, primary screen, JMH597 strain, luminescence/OD600 ratio; Vibrio harveyi JMH597 AI-2 luminescence/OD600 ratio, 9 h; active compounds read low; strain lacks LuxN and CqsS sensors; 0 = neutral-control median; activity change, % at 7.5 µM; 300,000 compounds, 0.4% hits; AID 2094, 2009; in the data active = activity change below about -75%, passing the limit was not always enough; inconclusive = no clear call, values can overlap the other calls;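 also: luminescence divided by OD600 gain over 9 h not by final OD600 alone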
Bfl-1 A1 inh = caspase 3/7 activation in MEF A1-2A-BIM cells, primary screen, A1 inhibitor project, cell-based, luminescence, HTS; Caspase-Glo 3/7 luminescence, 3 h; percent of clofoctol response, vehicle zero; caspase activation, % (test concentration not listed); 330,000 compounds, 0.066% hits; AID 2462, 2010;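 active = over half of replicate activation scores above 10%, or exactly half above 10 with the replicate mean above 10; inconclusive = replicate mean below 10 yet half the replicates above 10; inactive = over half of replicates below 10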
aDG glyco up = activators of alpha-DG glycosylation, primary screen, uHTS, Pro5-aDG cells, AlphaScreen | activation, % at 10 µM | alpha-DG glycosylation AlphaScreen (IIH6); 0% Pro5, 100% B10-LARGE cell signal | 360,000 compounds, 0.22% hits;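 active = activation of at least 8% versus controls, or a plate z-score of at least 8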;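 also: Pro5 are CHO cells carrying HIG-tagged alpha-DG that lacks glycosylation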
ARNT TACC3 PPI = disruptors of ARNT/TACC3 protein interaction, primary screen, biochemical, AlphaScreen, single concentration; AlphaScreen His-ARNT PAS-B/GST-TACC3 binding, luminescence; TACC3 fragment carries E629A point mutation; inhibition, % at 9.99 µM; 390,000 compounds, 0.66% hits;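 active = mean inhibition of replicates at least 50% and at least half of replicates each reaching 50%; inconclusive = half or more replicates reach 50% but mean below 50%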
SUMO Mot1 rescue = yeast Mot1-301 growth rescue at high temperature, primary screen, SUMOylation pathway inhibitor project, S. cerevisiae, ATP luminescence, 38.5C. growth rescue, % at 18.8 µM. 320,000 compounds, 1% hits. S. cerevisiae Mot1-301 growth rescue; percent above DMSO median, 100 means doubled;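 active = every valid replicate shows activation above 250% relative to neutral control wells; inactive = the rest, any valid replicate at or below 250%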
Large screens that a line does not name were inactive.

c1ccc(Oc2cc(-c3ccccc3)nc(-c3ccccc3)n2)cc1	none
NC(=O)c1cc(NC(=O)c2ccc(NS(=O)(=O)c3cccs3)cc2)cc(C(N)=O)c1	ARNT TACC3 PPI 35
COc1ccc2cc(C(=O)N/N=C/c3sc4ccccc4c3O)ccc2c1	ARNT TACC3 PPI 64
CC(C)Cc1nnc(NC(=O)c2ccc(N3CCCC3=O)cc2)s1	SUMO Mot1 rescue 285 (no result: AI-2 QS mod)
COc1cc2[nH]c(=S)nc(NCCC(C)C)c2cc1OC	ARNT TACC3 PPI 64
NS(=O)(=O)c1ccc(NC(=S)NC2CC2)cc1	SUMO Mot1 rescue 691
CCOC(=S)SCC(=O)Nc1nc(C)c(C)s1	none (no result: SUMO Mot1 rescue)
COc1cccc(/C=C/C(=O)c2ccc(C)c([N+](=O)[O-])c2)c1	SUMO Mot1 rescue 500
O=C(Nc1ccc(N2CCCCC2)cc1)c1cccnc1	none
Cc1ccc(S(=O)(=O)N(C)C[C@@H]2Oc3c(NC(=O)C4CCOCC4)cccc3C(=O)N([C@H](C)CO)C[C@@H]2C)cc1	none (no result: AI-2 QS mod, Bfl-1 A1 inh, aDG glyco up, SUMO Mot1 rescue)
COCCCNC(=S)NNC(=O)c1ccccn1	ARNT TACC3 PPI 66.6
COc1ccc(CNC(=O)c2ccc(SC)cc2OC)cc1	none
CN(Cc1nccn1C)C(=O)c1cc(COc2cccc(C(F)(F)F)c2)on1	none
Oc1ccc(/C=N/N2CCN(C3c4ccccc4-c4ccccc43)CC2)cc1	none
CCN=C1SC(C(=O)Nc2cc(Cl)cc(Cl)c2)CC(=O)N1CC (stereo unspecified)	ARNT TACC3 PPI active
CC1(C(=O)OCC(=O)Nc2nnc(-c3ccccc3)o2)CC1(Cl)Cl (stereo unspecified)	ARNT TACC3 PPI 49
Cc1nc(SCC(=O)N2CCCCC2)c2c(C)c(C)sc2n1	SUMO Mot1 rescue 309.5
Cc1c(-n2c(SCC(=O)C(C)(C)C)nc3ccccc3c2=O)c(=O)n(-c2ccccc2)n1C	none
CCOC(=O)C1(CC2CC2)CCN(Cc2cnc(-c3ccccc3C)nc2)CC1	SUMO Mot1 rescue 945.9 (no result: ARNT TACC3 PPI)
Cc1ccc(C(=O)/C=C/C(=O)c2ccc(C)cc2)cc1	Bfl-1 A1 inh 9.9
COc1cc(S(=O)(=O)N(Cc2ccccn2)Cc2ccco2)ccc1-n1cnnn1	none
C[C@@H]1CN([C@H](C)CO)C(=O)c2cc(N(C)C)ccc2O[C@@H](C)CCCCO[C@H]1CN(C)S(=O)(=O)c1cccs1	none (no result: AI-2 QS mod, Bfl-1 A1 inh, aDG glyco up, SUMO Mot1 rescue)
CC1=C(C(=O)Nc2cccnc2)C(c2cccnc2)n2nc(-c3cccs3)nc2N1 (stereo unspecified)	SUMO Mot1 rescue 349.9
CCCNC(=O)[C@H]1[C@H](CO)[C@H]2Cn3c(ccc(-c4ccc(F)cc4)c3=O)[C@H]2N1C	none (no result: AI-2 QS mod, Bfl-1 A1 inh, aDG glyco up, SUMO Mot1 rescue)
Cc1nc2ccc(S(=O)(=O)NC(C(=O)NCc3ccco3)C(C)C)cc2s1 (stereo unspecified)	SUMO Mot1 rescue 357
c1ccc(-c2nnc(SCc3ccncc3)o2)cc1	none (no result: AI-2 QS mod, Bfl-1 A1 inh, ARNT TACC3 PPI, SUMO Mot1 rescue)
CCOc1cc(/C=C2/C(=O)N(c3ccccc3)N=C2C)ccc1OC(=O)c1ccco1	none (no result: SUMO Mot1 rescue)
O=C(Cn1nnc(-c2ccccc2)n1)OCc1ccccc1	none
Cc1ccc(CC(=O)Nc2ccc(S(=O)(=O)Nc3ncccn3)cc2)cc1	AI-2 QS mod -92
Cc1ccc(-c2nc(C#N)c(NCc3cccc4c3OCO4)o2)cc1	none
O=C(Cn1cccc1C(=O)c1ccccc1)NCCc1ccc(Cl)cc1	SUMO Mot1 rescue 313.9
Cc1[nH][nH]c(=O)c1C(c1cc(Br)ccc1O)c1c(C)[nH][nH]c1=O	ARNT TACC3 PPI active
CCN(CC)c1ccc(/C=N/NC(=O)c2c(Cl)cnn2C)c(O)c1	ARNT TACC3 PPI 66.3
Cc1oc(-c2ccccc2Cl)nc1CN(C)C(C)c1ccon1 (stereo unspecified)	none
O=C(c1cc2c(c(-c3cccc(-c4ccncc4)c3)n1)[C@H](CCO)N(C(=O)c1ccc3c(c1)OCO3)C2)N1CCOCC1	none (no result: AI-2 QS mod, Bfl-1 A1 inh, ARNT TACC3 PPI, SUMO Mot1 rescue)
Cc1nnsc1Sc1ccccc1C(=O)O	SUMO Mot1 rescue 375.6
CC(C)(C)c1nnc(N/N=C/c2ccccc2O)n(N)c1=O	ARNT TACC3 PPI 60
O=C1/C(=N\S(=O)(=O)c2cccs2)C([n+]2ccc(CCCc3ccccc3)cc2)=C([O-])c2ccccc21	none (no result: ARNT TACC3 PPI)
CS(=O)(=O)c1ncc(Cl)c(C(=O)Nc2ccc(OC(F)F)cc2)n1	AI-2 QS mod inconclusive, Bfl-1 A1 inh 18
CCCN(CCC)CCNC(=O)c1cc2c(=O)n(C)c3ccccc3c2n1C	SUMO Mot1 rescue 323.0 (no result: ARNT TACC3 PPI)
COc1ccc(C(N)c2csc(Nc3cc(Oc4ccccc4)ncn3)n2)cc1 (stereo unspecified)	none (no result: AI-2 QS mod, Bfl-1 A1 inh, ARNT TACC3 PPI, SUMO Mot1 rescue)
CN(C(=O)C1CCN(S(=O)(=O)c2cccs2)CC1)c1ccccc1	none
O=C(NCCc1ccccc1)C1CCCN1S(=O)(=O)c1ccc(Cl)cc1 (stereo unspecified)	none
CCn1ccc(C(=O)NC2C(=O)N3C(C(=O)O)=C(C)CSC23)n1 (stereo unspecified)	none
COc1ccccc1C(=O)Nc1nnc(S(=O)(=O)N2CCCCC2)s1	none
C#CC[N+](C)(C)CCN1C(=O)C2C(c3ccccc3)C=CC(c3ccccc3)C2C1=O (stereo unspecified)	none
Cn1cnc(S(=O)(=O)N2CC[C@H]3[C@H](CO)Nc4ccc(-c5ccccc5)cc4[C@H]32)c1	none (no result: AI-2 QS mod, Bfl-1 A1 inh, aDG glyco up, SUMO Mot1 rescue)
CC(=O)N/C(=C/c1ccc2c(c1)OCO2)C(=O)NC(Cc1ccccc1)C(=O)O (stereo unspecified)	none
CCOC(=O)NNc1ccc2nonc2c1[N+](=O)[O-]	AI-2 QS mod -91.9 (no result: aDG glyco up)
Clc1ccc(-n2nnnc2Sc2ncnc3sccc23)cc1	SUMO Mot1 rescue 577.9
C[C@@H]1CCCCO[C@@H](CN(C)C(=O)Cc2ccccc2)[C@H](C)CN([C@@H](C)CO)C(=O)c2cc(NC(=O)Cc3ccccc3)ccc2O1	none (no result: AI-2 QS mod, Bfl-1 A1 inh, aDG glyco up, SUMO Mot1 rescue)
Cc1ccc(S(=O)(=O)N2CCN(C(=O)c3ccccc3)C2C(C)C)cc1 (stereo unspecified)	SUMO Mot1 rescue 279
O=C(COC(=O)c1ccc(F)c([N+](=O)[O-])c1)NC(=O)NCc1ccccc1	none (no result: AI-2 QS mod)
Cc1cc(C)c(CSc2nnnn2-c2ccc(C(=O)O)cc2)c(C)c1	SUMO Mot1 rescue 581
Oc1ccc(/C=N/N2CCN(C3c4ccccc4-c4ccccc43)CC2)cc1O	Bfl-1 A1 inh 29
COc1cc(C(=O)NNC(=O)CCOc2ccccc2C)cc(OC)c1OC	none (no result: AI-2 QS mod)
COCCNC(=O)C[C@H]1C[C@H]2c3cc(NC(=O)Nc4ccccc4F)ccc3O[C@H]2[C@@H](CO)O1	none (no result: AI-2 QS mod, Bfl-1 A1 inh, aDG glyco up, SUMO Mot1 rescue)
Cc1cc(=O)[nH]c(N/N=C/c2ccccc2Cl)n1	none
O=C(N/N=C/c1sc2ccccc2c1O)c1ccccc1	AI-2 QS mod -81, ARNT TACC3 PPI 61
Cc1cc([N+](=O)[O-])nn1CC(=O)NCc1ccc(Cl)cc1	none (no result: AI-2 QS mod)
Clc1ccc2c(N/N=C/c3ccccc3Br)ccnc2c1	none
